In the supplement of paper PMC10849652:
About 8,800 targets were measured; listed, in parts, are those with a hit and a random draw of the rest. About 0.5% of all pairs of compound and target were hits.

Experiments:
Assay in all cases: log2 fold change, soluble protein after heating vs DMSO (PISA); higher = thermal stabilisation; K562 lysate, 10 uM; active = over 0.2 and 3.5 SD of the protein, either way, in both replicates (recomputed)
[1] = compound: C1=CC=C(C=C1)[C@H](COC2=CC3=C(C=C2)NC(=O)N3)NC(=O)C4=CC=CN(C4=O)CC5=CC(=C(C=C5)F)F
Method in brief: (§1)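 Soluble protein was defined as the supernatant remaining after 21,000xg for 90 min, following pooling of heated aliquots and adjustment to 0.5% NP-40 at 4°C. Before that, crude K562 extract at 1 mg/mL protein in PBS pH 7.4 with 1 mM MgCl2 was treated with 10 μM compound for 30 min and heated for 3 min across 48°C-58°C. Quantification used TMTpro 16plex LC-MS/MS with channel sums equalised, and values are log-two fold changes in thermal stability relative to solvent controls from duplicates.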

[2] = compound: CC1=C(SC2=C1C(=N[C@H](C3=NN=C(N32)C)CC(=O)N)C4=CC=C(C=C4)Cl)C
Method in brief: as §1

[3] = compound: CC1=C2C(=CC=C1)N=C(N(C2=O)C3=CC=CC=C3C)CN4C=NC5=C(N=CN=C54)N
Method in brief: as §1

[4] = compound: Cc1sc2c(c1C)C(c1ccc(Cl)cc1)=N[C@@H](CC(=O)OC(C)(C)C)c1nnc(C)n1-2
Method in brief: as §1

[5] = compound: c1ccc([C@@H]2C[C@H]2NC2CCNCC2)cc1
Method in brief: as §1

Measured: log2 fold change

SRPK1 (UniProt Q96SB4)
Chain of UniProt Q96SB4 (Q96SB4 whole entry, looked up): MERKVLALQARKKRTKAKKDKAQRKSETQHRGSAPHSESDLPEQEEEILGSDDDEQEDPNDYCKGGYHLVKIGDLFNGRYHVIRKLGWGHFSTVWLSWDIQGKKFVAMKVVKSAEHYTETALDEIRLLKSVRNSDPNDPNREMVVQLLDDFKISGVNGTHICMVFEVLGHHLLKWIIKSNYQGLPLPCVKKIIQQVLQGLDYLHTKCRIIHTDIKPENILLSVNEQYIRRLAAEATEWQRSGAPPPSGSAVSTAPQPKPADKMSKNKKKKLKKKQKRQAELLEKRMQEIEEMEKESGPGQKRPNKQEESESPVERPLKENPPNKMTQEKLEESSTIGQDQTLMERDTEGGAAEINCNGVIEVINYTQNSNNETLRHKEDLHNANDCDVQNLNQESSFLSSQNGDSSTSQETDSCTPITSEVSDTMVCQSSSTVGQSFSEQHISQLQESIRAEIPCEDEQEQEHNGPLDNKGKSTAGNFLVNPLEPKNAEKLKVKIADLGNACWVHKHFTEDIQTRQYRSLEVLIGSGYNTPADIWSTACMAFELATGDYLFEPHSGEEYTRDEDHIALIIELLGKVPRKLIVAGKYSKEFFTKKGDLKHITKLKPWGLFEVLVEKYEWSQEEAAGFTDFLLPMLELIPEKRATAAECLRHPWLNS
inactive: [1] -0.002 | [2] -0.023 | [3] 0.004 | [4] -0.015 | [5] -0.025

SRSF7 (UniProt Q16629)
Chain of UniProt Q16629 (Q16629 whole entry, looked up): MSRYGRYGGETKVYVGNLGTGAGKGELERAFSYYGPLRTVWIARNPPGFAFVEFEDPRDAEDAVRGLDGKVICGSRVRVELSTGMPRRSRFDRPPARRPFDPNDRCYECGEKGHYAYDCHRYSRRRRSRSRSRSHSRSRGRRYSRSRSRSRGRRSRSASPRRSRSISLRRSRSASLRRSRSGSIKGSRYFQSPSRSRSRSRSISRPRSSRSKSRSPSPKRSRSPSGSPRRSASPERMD
inactive: [1] -0.005 | [2] 0.023 | [3] 0.04 | [4] 0.025 | [5] -0.045

SLU7 (UniProt O95391)
inactive: [1] -0.015 | [2] 0.041 | [3] 0.045 | [4] -0.028 | [5] -0.16

SLC39A11 (UniProt Q8N1S5)
inactive: [1] 0.022 | [2] -0.041 | [3] 0.063 | [4] 0.186 | [5] 0.036

SPNS1 (UniProt Q9H2V7)
inactive: [1] 0.05 | [2] 0.017 | [3] 0.023 | [4] -0.076 | [5] -0.019

SMAP2 (UniProt Q8WU79)
inactive: [1] 0.02 | [2] -0.002 | [3] 0.029 | [4] 0.049 | [5] 0.02

SVIP (UniProt Q8NHG7)
Chain of UniProt Q8NHG7 (Q8NHG7 whole entry, looked up): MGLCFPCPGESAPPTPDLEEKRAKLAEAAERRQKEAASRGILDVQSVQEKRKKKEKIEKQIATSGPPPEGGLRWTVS
inactive: [1] 0.02 | [2] -0.048 | [3] -0.052 | [4] -0.069 | [5] -0.028

SSBP3 (UniProt Q9BWW4)
Chain of UniProt Q9BWW4 (Q9BWW4 whole entry, looked up): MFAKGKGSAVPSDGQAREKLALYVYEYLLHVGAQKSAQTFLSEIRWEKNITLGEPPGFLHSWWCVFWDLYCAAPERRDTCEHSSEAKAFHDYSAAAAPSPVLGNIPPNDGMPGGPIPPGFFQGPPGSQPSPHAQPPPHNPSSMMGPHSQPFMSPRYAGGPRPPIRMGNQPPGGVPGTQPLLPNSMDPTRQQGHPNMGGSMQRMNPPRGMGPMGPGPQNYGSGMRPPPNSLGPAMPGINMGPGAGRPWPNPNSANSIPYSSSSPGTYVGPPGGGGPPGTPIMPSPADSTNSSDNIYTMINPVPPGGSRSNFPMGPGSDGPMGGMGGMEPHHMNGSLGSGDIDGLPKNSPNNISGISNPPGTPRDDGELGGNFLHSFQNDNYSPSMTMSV
inactive: [1] -0.113 | [2] -0.031 | [3] 0.062 | [4] -0.06 | [5] -0.005

SPATA5L1 (UniProt Q9BVQ7)
inactive: [1] -0.019 | [2] 0.036 | [3] 0.006 | [4] -0.007 | [5] -0.039

SYNRG (UniProt Q9UMZ2)
inactive: [1] -0.033 | [2] 0.05 | [3] 0 | [4] 0.005 | [5] 0.032

SPG11 (UniProt Q96JI7)
inactive: [1] -0.22 | [2] -0.253 | [3] 0.015 | [4] 0.067 | [5] 0.006

SLC38A1 (UniProt Q9H2H9)
inactive: [1] 0.055 | [2] -0.116 | [3] 0.06 | [4] -0.116 | [5] -0.128

SH3BP2 isoform 4 (UniProt P78314)
inactive: [1] -0.05 | [2] 0.211 | [3] -0.124 | [4] 0.035 | [5] -0.021

SNRNP40 (UniProt Q96DI7)
Chain of UniProt Q96DI7 (Q96DI7 whole entry, looked up): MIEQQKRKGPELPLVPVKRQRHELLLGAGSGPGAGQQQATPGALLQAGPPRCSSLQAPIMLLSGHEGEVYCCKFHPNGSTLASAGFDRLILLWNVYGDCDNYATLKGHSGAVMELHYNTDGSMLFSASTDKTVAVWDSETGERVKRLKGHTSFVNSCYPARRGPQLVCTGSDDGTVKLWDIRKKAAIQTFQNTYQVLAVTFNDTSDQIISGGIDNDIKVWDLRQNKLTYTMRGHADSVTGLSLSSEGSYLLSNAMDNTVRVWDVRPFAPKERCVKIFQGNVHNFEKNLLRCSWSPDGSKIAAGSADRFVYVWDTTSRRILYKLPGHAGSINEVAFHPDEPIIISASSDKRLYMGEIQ
inactive: [1] 0.023 | [2] -0.03 | [3] 0.012 | [4] 0 | [5] -0.002

SOX5 (UniProt P35711)
Chain of UniProt P35711 (P35711 whole entry, looked up): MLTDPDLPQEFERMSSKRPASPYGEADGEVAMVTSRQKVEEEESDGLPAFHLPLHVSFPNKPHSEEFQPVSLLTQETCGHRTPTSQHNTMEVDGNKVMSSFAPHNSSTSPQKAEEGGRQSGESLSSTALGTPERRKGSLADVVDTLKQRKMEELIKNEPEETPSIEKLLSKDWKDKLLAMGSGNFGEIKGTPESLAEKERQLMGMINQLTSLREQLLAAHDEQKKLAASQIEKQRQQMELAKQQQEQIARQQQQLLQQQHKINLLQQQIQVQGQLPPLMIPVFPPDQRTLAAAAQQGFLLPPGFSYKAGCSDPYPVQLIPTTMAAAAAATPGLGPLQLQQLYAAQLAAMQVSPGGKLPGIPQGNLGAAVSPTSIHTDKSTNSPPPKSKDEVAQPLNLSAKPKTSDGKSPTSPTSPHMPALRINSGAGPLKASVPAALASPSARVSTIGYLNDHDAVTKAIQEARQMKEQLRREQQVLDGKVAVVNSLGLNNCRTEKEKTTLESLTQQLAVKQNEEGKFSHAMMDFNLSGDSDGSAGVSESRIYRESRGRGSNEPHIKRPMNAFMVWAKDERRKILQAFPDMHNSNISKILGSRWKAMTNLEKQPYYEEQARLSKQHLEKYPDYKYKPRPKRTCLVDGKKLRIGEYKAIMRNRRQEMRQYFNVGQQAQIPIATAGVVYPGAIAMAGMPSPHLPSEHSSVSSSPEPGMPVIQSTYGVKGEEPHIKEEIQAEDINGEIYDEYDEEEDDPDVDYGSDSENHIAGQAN
inactive: [1] -0.092 | [2] -0.052 | [3] 0.076 | [4] -0.005 | [5] 0

SLC7A5 (UniProt Q01650)
inactive: [1] 0.019 | [2] -0.027 | [3] 0.003 | [4] -0.061 | [5] -0.231

SFR1 isoform 2 (UniProt Q86XK3)
inactive: [1] -0.035 | [2] -0.005 | [3] -0.01 | [4] 0 | [5] 0.072

SULT1A1 (UniProt P50225)
inactive: [1] -0.022 | [2] -0.02 | [3] 0 | [4] 0.051 | [5] 0.088

SH3GL1 (UniProt Q99961)
inactive: [1] 0.007 | [2] 0.016 | [3] 0.007 | [4] 0.012 | [5] 0.003

STK25 (UniProt O00506)
Chain of UniProt O00506 (O00506 whole entry, looked up): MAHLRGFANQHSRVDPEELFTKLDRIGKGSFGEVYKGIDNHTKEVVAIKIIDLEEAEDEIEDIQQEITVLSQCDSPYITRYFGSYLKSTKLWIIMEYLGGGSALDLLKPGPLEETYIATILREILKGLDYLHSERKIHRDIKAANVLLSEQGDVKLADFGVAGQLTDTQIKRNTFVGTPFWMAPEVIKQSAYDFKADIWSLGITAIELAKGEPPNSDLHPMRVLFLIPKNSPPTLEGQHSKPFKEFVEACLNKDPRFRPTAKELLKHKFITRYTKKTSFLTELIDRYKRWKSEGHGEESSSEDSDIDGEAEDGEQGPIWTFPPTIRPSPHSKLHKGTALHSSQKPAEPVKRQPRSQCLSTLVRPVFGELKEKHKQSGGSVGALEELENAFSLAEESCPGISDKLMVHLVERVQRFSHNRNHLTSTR
inactive: [1] -0.05 | [2] 0.035 | [3] -0.062 | [4] 0.053 | [5] -0.048

SURF2 (UniProt Q15527)
inactive: [1] -0.013 | [2] 0.054 | [3] -0.054 | [4] 0.056 | [5] -0.032

SNX6, A0A0A0MRI2
inactive: [1] 0.014 | [2] 0.006 | [3] 0.016 | [4] 0.017 | [5] 0.115

SMG6 (UniProt Q86US8)
inactive: [1] 0.097 | [2] -0.041 | [3] -0.043 | [4] 0.076 | [5] 0.073

SYK (UniProt P43405)
inactive: [1] -0.016 | [2] 0.06 | [3] 0.135 | [4] 0.008 | [5] -0.052

SPR (UniProt P35270)
inactive: [1] 0.113 | [2] -0.031 | [3] -0.027 | [4] -0.034 | [5] -0.067

SMG1 (UniProt Q96Q15)
inactive: [1] -0.05 | [2] -0.012 | [3] 0.018 | [4] 0.034 | [5] 0.046

SRGN (UniProt P10124)
inactive: [1] 0.101 | [2] 0.14 | [3] 0.063 | [4] -0.03 | [5] -0.196

SMARCAD1 isoform 2 (UniProt Q9H4L7)
inactive: [1] -0.006 | [2] -0.036 | [3] 0.014 | [4] 0.014 | [5] 0.035

SKA1 (UniProt Q96BD8)
inactive: [1] -0.03 | [2] 0.005 | [3] 0.025 | [4] -0.018 | [5] 0.018

SUZ12 (UniProt Q15022)
inactive: [1] -0.011 | [2] 0.042 | [3] -0.008 | [4] -0.047 | [5] -0.039

TARBP2 (UniProt Q15633)
inactive: [1] 0.001 | [2] -0.003 | [3] -0.003 | [4] -0.019 | [5] 0.051

SLC38A10 (UniProt Q9HBR0)
inactive: [1] 0.007 | [2] 0.007 | [3] 0.036 | [4] -0.053 | [5] -0.04

STK38 (UniProt Q15208)
inactive: [1] -0.089 | [2] -0.02 | [3] -0.014 | [4] -0.012 | [5] -0.066

STIM1 (UniProt Q13586)
inactive: [1] -0.048 | [2] -0.008 | [3] 0.049 | [4] 0.028 | [5] 0.048

SNRPD2 (UniProt P62316)
inactive: [1] 0.039 | [2] -0.021 | [3] 0.028 | [4] -0.009 | [5] -0.068

SMAD9 (UniProt O15198)
Chain of UniProt O15198 (O15198 whole entry, looked up): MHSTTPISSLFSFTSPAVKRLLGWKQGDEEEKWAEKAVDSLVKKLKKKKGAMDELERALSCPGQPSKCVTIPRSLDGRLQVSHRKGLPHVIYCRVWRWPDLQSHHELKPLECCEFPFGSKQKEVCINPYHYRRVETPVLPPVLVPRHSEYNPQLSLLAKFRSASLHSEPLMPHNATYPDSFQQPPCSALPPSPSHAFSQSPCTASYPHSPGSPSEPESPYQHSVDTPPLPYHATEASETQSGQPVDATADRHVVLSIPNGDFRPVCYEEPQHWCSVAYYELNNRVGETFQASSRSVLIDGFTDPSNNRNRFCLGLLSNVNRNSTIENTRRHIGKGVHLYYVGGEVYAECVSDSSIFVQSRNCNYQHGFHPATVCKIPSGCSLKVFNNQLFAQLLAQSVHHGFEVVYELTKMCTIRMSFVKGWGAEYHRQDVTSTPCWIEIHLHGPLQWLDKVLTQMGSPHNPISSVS
inactive: [1] 0.102 | [2] -0.074 | [3] 0.058 | [4] -0.099 | [5] 0.042

SMTN isoform 6 (UniProt P53814)
inactive: [1] 0.053 | [2] -0.011 | [3] -0.01 | [4] 0.01 | [5] 0.081

STAT2 (UniProt P52630)
inactive: [1] -0.033 | [2] 0.005 | [3] 0.043 | [4] 0.033 | [5] 0.017

STK24 (UniProt B4DR80)
inactive: [1] -0.025 | [2] 0.003 | [3] -0.041 | [4] -0.019 | [5] -0.055

SP1 (UniProt P08047)
inactive: [1] 0.007 | [2] 0.042 | [3] 0.001 | [4] 0.038 | [5] 0

SPATS2 (UniProt Q86XZ4)
Chain of UniProt Q86XZ4 (Q86XZ4 whole entry, looked up): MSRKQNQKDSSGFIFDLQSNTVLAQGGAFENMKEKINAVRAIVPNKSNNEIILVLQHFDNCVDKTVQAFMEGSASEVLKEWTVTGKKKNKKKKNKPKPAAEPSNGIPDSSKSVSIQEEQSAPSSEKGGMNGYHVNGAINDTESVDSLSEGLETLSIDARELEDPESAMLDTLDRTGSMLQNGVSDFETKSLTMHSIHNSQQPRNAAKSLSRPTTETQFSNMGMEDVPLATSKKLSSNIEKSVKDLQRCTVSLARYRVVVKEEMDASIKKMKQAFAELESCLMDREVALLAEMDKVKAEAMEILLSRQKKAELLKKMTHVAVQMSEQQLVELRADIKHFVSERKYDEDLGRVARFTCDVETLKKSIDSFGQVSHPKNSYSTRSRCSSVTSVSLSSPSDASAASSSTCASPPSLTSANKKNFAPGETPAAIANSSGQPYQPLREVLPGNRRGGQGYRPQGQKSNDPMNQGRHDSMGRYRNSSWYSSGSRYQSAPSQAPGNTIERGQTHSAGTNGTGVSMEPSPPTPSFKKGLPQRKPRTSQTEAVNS
inactive: [1] 0.042 | [2] -0.035 | [3] 0.061 | [4] -0.014 | [5] -0.07

SNRPF (UniProt P62306)
inactive: [1] 0.04 | [2] -0.084 | [3] -0.12 | [4] -0.103 | [5] -0.206

SYNE2 isoform 2 (UniProt Q8WXH0)
inactive: [1] -0.037 | [2] 0.044 | [3] 0.02 | [4] -0.065 | [5] -0.416

SMC2 (UniProt O95347)
inactive: [1] -0.007 | [2] 0.018 | [3] 0.016 | [4] 0.003 | [5] 0.069

SRSF2 (UniProt Q01130)
inactive: [1] 0.023 | [2] -0.011 | [3] 0 | [4] -0.058 | [5] -0.129

STUB1 (UniProt Q9UNE7)
inactive: [1] -0.04 | [2] 0.036 | [3] -0.006 | [4] 0.035 | [5] 0.02

SPAG5 (UniProt Q96R06)
inactive: [1] 0.006 | [2] 0.004 | [3] 0.021 | [4] 0.013 | [5] 0.026

SKA3 (UniProt Q8IX90)
Chain of UniProt Q8IX90 (Q8IX90 whole entry, looked up): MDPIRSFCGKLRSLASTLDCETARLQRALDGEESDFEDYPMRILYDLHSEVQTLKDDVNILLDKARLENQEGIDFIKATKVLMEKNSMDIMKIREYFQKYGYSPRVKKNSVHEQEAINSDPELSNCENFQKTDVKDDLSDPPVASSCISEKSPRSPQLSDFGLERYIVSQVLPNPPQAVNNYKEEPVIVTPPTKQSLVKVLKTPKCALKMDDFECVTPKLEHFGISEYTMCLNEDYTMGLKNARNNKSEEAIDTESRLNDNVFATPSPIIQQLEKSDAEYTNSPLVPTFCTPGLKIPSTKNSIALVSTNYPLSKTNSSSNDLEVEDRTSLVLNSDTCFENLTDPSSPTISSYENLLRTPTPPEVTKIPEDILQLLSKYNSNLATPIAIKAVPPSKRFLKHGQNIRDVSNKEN
inactive: [1] -0.008 | [2] -0.002 | [3] -0.009 | [4] -0.016 | [5] -0.02

TADA3 (UniProt O75528)
inactive: [1] 0.043 | [2] 0 | [3] 0.087 | [4] -0.015 | [5] -0.098

SYF2 (UniProt O95926)
inactive: [1] 0.021 | [2] -0.102 | [3] 0.001 | [4] 0.015 | [5] -0.024

STOML2 (UniProt Q9UJZ1)
inactive: [1] -0.008 | [2] 0.004 | [3] -0.027 | [4] -0.025 | [5] -0.008

SLC19A1 (UniProt P41440)
Chain of UniProt P41440 (P41440 whole entry, looked up): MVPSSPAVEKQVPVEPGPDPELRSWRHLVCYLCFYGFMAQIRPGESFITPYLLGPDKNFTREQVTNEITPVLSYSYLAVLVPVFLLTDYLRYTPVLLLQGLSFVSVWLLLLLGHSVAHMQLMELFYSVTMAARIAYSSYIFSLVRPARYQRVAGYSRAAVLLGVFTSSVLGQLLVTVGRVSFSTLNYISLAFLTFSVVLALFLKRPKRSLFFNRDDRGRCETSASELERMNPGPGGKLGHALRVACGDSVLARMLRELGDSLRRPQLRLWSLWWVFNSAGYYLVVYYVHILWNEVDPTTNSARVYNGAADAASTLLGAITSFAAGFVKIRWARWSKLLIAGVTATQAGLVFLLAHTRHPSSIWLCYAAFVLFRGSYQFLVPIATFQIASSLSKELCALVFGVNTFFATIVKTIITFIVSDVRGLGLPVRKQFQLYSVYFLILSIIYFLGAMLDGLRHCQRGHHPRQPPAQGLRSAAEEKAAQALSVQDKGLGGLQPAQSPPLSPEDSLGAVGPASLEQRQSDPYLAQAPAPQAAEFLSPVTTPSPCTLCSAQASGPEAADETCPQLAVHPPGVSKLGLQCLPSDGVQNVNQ
inactive: [1] 0.017 | [2] -0.022 | [3] -0.056 | [4] -0.12 | [5] -0.176

SF3B6 (UniProt Q9Y3B4)
inactive: [1] 0.052 | [2] -0.032 | [3] -0.184 | [4] 0.014 | [5] 0
